Compounds with a hit are over-represented: about 2.3% of the library has one in this group of screens.
YB-1 expression – inhibitors of YB-1 gene expression, primary screen, cell-based, fluorescence; U2OS, qRT-PCR YB-1 vs CDIP delta delta Cp, 16 h; stronger effect = higher value; zero = DMSO, each unit about twofold; delta delta Cp (YB-1 minus CDIP) (test concentration not listed); AID 434959, 2010; 30,000 compounds, 0.37% hits;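 active = delta delta Cp rounded down to an integer at or above 3, about 3 SD of DMSO wells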;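 also: higher means less YB-1 transcript or more CDIP transcript relative to DMSO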
U2OS ROS induce – ROS inducers in U2OS cancer cells, primary screen, cell-based, H2DCF-DA fluorescence. U2OS ROS induction. ROS induction (% of piperlongumine), % at 10 µM. 46,000 compounds, 2% hits; in the data active = ROS induction above about 79%, passing the limit was not always enough; inconclusive = no clear call, values can overlap the other calls
Hits are given with their value; – = inactive; ? = inconclusive; · = no result shown.

SMILES | YB-1 expression | U2OS ROS induce
CCOc1ccc(C(=O)/C=C2/NCCNC2=O)cc1 | · | –
CCN1/C(=C2\C(=O)N(c3ccccc3)N=C2C)C=Cc2ccccc21 | · | –
COC(=O)COc1cccc(NC(=O)c2ccc(-c3ccccc3)cc2)c1 | · | 84
CCOC(=O)c1ccc2nc(C(F)(F)F)nc(N3CC(C)OC(C)C3)c2c1 (stereo not drawn) | – | 108
CCOc1ccc2c(c1)sc1c(C)cc(=O)oc12 | · | –
COc1ccccc1CN(C)C[C@H]1OCc2cnnn2CCCC(=O)N([C@H](C)CO)C[C@H]1C | – | 113.3
[N-]=[N+]=NCc1ccccc1C[C@]1(C(=O)NCC(O)CO)N=C(c2ccc(OCCCO)cc2)O[C@H]1c1ccccc1 (stereo partly drawn) | – | –
CC(=O)c1ccc(NC(=O)CSc2ncnc3c2sc2nc4c(cc23)COC(C)(C)C4)cc1 | · | –
C[C@@H]1CN([C@H](C)CO)C(=O)c2cccc(NC(=O)CCCCCC(=O)Nc3ccccc3N)c2O[C@@H]1CN(C)Cc1ccc(Oc2ccccc2)cc1 | – | –
O=C(C1=C[C@@H](c2ccc3c(c2)Cc2ccccc2-3)C[C@@H](OCc2ccc(CO)cc2)O1)N1CCN(Cc2ccc3c(c2)OCO3)CC1 | – | –
COc1ccc(-c2nc(-c3ccc(C)cc3C)cs2)cc1 | · | –
C[C@@H]1CCCCO[C@H](CN(C)C(=O)CCCN(C)C)[C@@H](C)CN([C@H](C)CO)C(=O)c2cc(NC(=O)Nc3ccccc3)ccc2O1 | – | –
Cc1cc(C(=O)Nc2cccc3c2O[C@H](CN(C)Cc2ccc(C(=O)Nc4ccccc4N)cc2)[C@H](C)CN([C@H](C)CO)C3=O)n(C)n1 | – | –
Cc1noc(C)c1NC(=O)N(C)C[C@@H]1Oc2c(NC(=O)Nc3ccc4c(c3)OCO4)cccc2C(=O)N([C@H](C)CO)C[C@@H]1C | – | –
COCCOC(=O)N1C(=O)[C@@]2(c3ccccc31)[C@H](C(=O)N1CCc3cc(OC)c(OC)cc3C1)[C@H]1C(=O)O[C@H](c3ccccc3)[C@H](c3ccccc3)N1[C@@H]2c1ccccc1OCCO | – | 121
COc1ccc(NC(=O)N(C)C[C@H]2Oc3ccc(NS(=O)(=O)c4ccc(OC)cc4)cc3CC(=O)N([C@@H](C)CO)C[C@H]2C)cc1 | – | –
CCOC(=O)c1c(CNC(C)C)oc2ccc(OC)cc12 | 10 | –
COc1ccc(NC(=O)Nc2cccc3c2O[C@H](CN(C)C(=O)Nc2c(C)noc2C)[C@H](C)CN([C@H](C)CO)C3=O)cc1 | 5.89 | –
COc1ccc(C#Cc2cnc3c(c2)C(=O)N([C@H](C)CO)C[C@H](C)[C@H](CN(C)S(C)(=O)=O)O3)cc1OC | – | –
O=C(O)C1CCC(Cn2c(SCc3ccccc3Cl)nc3ccsc3c2=O)CC1 (stereo not drawn) | · | –
COc1ccc([Si](C)(C)[C@H]2[C@H](CCO)O[C@@]3(C(=O)N(Cc4cccc(NC(C)=O)c4)c4ccccc43)[C@@H]2C)cc1 | – | ?
CCN1CCN(c2nc(-c3ccc(C(C)(C)C)cc3)nc3ccccc23)CC1 | · | –
COc1ccc(C)cc1NC(=O)CSc1nnc(-c2ccc(Cl)c(Cl)c2)n1C | · | –
O=C(COc1ccc2ccccc2c1)Nc1ccc(Cc2ccccn2)cc1 | · | –
COc1ccc(-c2nnc(Nc3cccc(C(F)(F)F)c3)c3ccccc23)cc1 | – | –
SMILES | YB-1 expression | U2OS ROS induce
COc1ccc(OC)c(Nc2nc(-c3c(C)nc4sccn34)cs2)c1 | · | –
CCCCC(=O)Oc1cc(-c2ccccc2)c2oc(=O)sc2c1 | · | –
CCOC(=O)c1sc(SC)c2c1CCc1cnc(SC)nc1-2 | – | –
CC1(C)Cc2nc(-c3ccccc3)nc(SCC(=O)Nc3ccc(Br)cc3)c2CO1 | · | 112.7
COc1ccc(NC(=O)Nc2ccc3c(c2)CC(=O)N([C@H](C)CO)C[C@@H](C)[C@H](CN(C)Cc2ccc(C(F)(F)F)cc2)O3)cc1 | – | –
Cc1ccnc(N=Cc2c(C)[nH]n(-c3ccccc3)c2=O)c1 | – | –
CCc1ccc(NC(=O)Cn2cc3c(n2)CCCC3)cc1 | · | –
Cc1ccc(NC(=O)CSc2nc3c(c(=O)n2Cc2ccccc2)SCC3)cc1 | · | –
C[C@H]1CN([C@@H](C)CO)C(=O)c2cccc(NC(=O)Nc3ccccc3)c2O[C@@H]1CN(C)Cc1ccc(C(=O)Nc2ccccc2N)cc1 | – | 144
C[C@H](CO)N1C[C@H](C)[C@H](CN(C)Cc2cccc(C(F)(F)F)c2)Oc2ncc(-c3cccc(F)c3)cc2C1=O | – | –
O=C(CCc1nc2ncccc2c(=O)n1Cc1ccccc1Cl)N1CCN(c2ccccc2)CC1 | · | –
CCC(C)C(=O)Nc1ccc(Cl)cc1 (stereo not drawn) | · | –
CC(C)NC(=O)N(C)C[C@@H]1Oc2ccc(NC(=O)Nc3ccc4c(c3)OCO4)cc2CC(=O)N([C@H](C)CO)C[C@H]1C | – | 126
C[C@H](CO)N1C[C@H](C)[C@H](CN(C)CC2CC2)Oc2c(NC(=O)CCCCCC(=O)Nc3ccccc3N)cccc2C1=O | – | –
C[C@H](CO)N1C[C@H](C)[C@H](CN(C)CC2CCCCC2)Oc2c(NC(=O)Nc3ccccc3)cccc2C1=O | 3.1 | –
O=c1c2ccccc2nc(SCc2c(F)cccc2F)n1Cc1ccccc1 | · | –
CCOC(=O)C1CCN(c2cc(C(F)(F)F)nc3ccc(C)cc23)CC1 | · | –
Cc1ccc(C(C)C)c(OCc2ccc(C(=O)Nc3ccccc3C(F)(F)F)o2)c1 | · | –
c1ccc(Cn2ccnc2SCc2nnc(-c3ccccc3)o2)cc1 | · | 105
C[C@H]1CN([C@@H](C)CO)C(=O)Cc2cc(NC(=O)CCC(F)(F)F)ccc2O[C@H]1CN(C)CC1CCCCC1 | – | 98.8
COc1cccc(C(=O)NCCc2csc3nc(-c4ccc(C)cc4)nn23)c1OC | · | –
C[C@H](CO)N1C[C@H](C)[C@H](CN(C)Cc2ccc(Oc3ccccc3)cc2)Oc2c(NC(=O)Nc3ccc(F)cc3)cccc2C1=O | – | –
CC(C)(C)NC(=O)c1ccc2c3c(onc13)-c1ccccc1C2=O | – | 245.1
Cc1nnc(SCc2ccc(F)cc2Cl)c2cc3occc3n12 | · | –
CC(C)COC(=O)C(C)Oc1ccc2c3c(c(=O)oc2c1)CCC3 (stereo not drawn) | · | 122
SMILES | YB-1 expression | U2OS ROS induce
COc1ccccc1CN(C)C[C@H]1OCc2cnnn2CCCC(=O)N([C@@H](C)CO)C[C@H]1C | – | –
Cc1noc(C)c1S(=O)(=O)Nc1ccc2c(c1)CC(=O)N([C@H](C)CO)C[C@@H](C)[C@H](CN(C)CC1CCCCC1)O2 | – | 109
Cc1sc(-n2cccc2)c(C#N)c1C | · | –
CCOC(=O)c1sc(SC)c2c1CC(c1ccc(OC)cc1)CC2=O (stereo not drawn) | – | 136
COc1cc(O)c2c(=O)cc(-c3ccc(OC)c(-c4c(O)cc(O)c5c(=O)cc(-c6ccc(O)cc6)oc45)c3)oc2c1 | – | 179.3
C[C@H]1CN([C@@H](C)CO)C(=O)c2cccc(NC(=O)Nc3ccc4c(c3)OCO4)c2O[C@@H]1CN(C)Cc1ccc(-c2ccccc2)cc1 | – | –
COc1ccc(CC(=O)N(C)C)cc1 | · | –
CCN1/C(=C/C2=CC(=O)CC(C)(C)C2)Sc2ccccc21 | – | 164
Cc1noc(C)c1NC(=O)N(C)C[C@H]1Oc2ccc(NC(=O)NC3CCCCC3)cc2CC(=O)N([C@@H](C)CO)C[C@@H]1C | – | 104
CCN=C1S/C(=C/c2ccc(OCC(=O)O)c(Cl)c2)C(=O)N1CC | · | –
COc1cc2oc(-c3ccccc3)cc(=O)c2c(OC)c1OC | – | 90
Cc1ccc(-c2nn(CCC(=O)O)cc2/C=C2\SC(N)=NC2=O)cc1 | · | –
COc1ccc([Si](C)(C)[C@H]2[C@H](CCn3cc(CCO)nn3)O[C@@]3(C(=O)N(Cc4ccc(N5CCOC5=O)cc4)c4ccccc43)[C@@H]2C)cc1 | – | 145

Bioassay records deposited in PubChem BioAssay by Broad Institute.
